SMN2 splice up – qHTS Assay for Enhancers of SMN2 Splice Variant Expression. HEK293 SMN2-luciferase splicing reporter, luminescence, 30-36 h. Potency, µM (top dose mostly 46.1 µM), without a hit: at the highest dose activity change, positive = activation, actives largely listed as activators. 210,000 tested, 2.8% active; note: % of control where 0% means no effect; nearly all actives have a fitted effect of over 55% in size
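qHTS luciferase splicing reporter: luminescence rises when SMN2 exon 7 is included in transfected HEK293 cells. Compound exposure lasted 30-36 h at 37C, with 4.5 mM final sodium butyrate as control, followed by a ONE-Glo read.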
NPC1 promoter act – qHTS Assay for NPC1 Promoter Activators; 320,000 tested, 2.4% active; Potency, µM (top dose mostly 9.22 µM), for inactives: top-dose activation, most hits filed as activators; Huh7 NPC1 promoter luciferase reporter, 24 h; AID 485313, 2010; note: % of control where 0% means no effect; nearly all actives have a fitted effect of over 60% in size
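Compounds in DMSO were transferred onto Huh7 NPC1-luciferase reporter cells pre-incubated 2 h; after 24 h at 37 °C, Amplite reagent was dispensed and luminescence recorded 10 min later.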
ELG1 genotoxic – qHTS screen for small molecules that induce genotoxicity in human embryonic kidney (HEK293T) cells expressing luciferase-tagged ELG1 | HEK293T ELG1-luciferase reporter, luminescence, 16 h | 330,000 tested, 1.3% active | Potency, µM (top dose mostly 46 µM), inactives show top-dose activity change, positive = activation, most hits filed as activators; note: % of control where 0% means no effect; nearly all actives have a fitted effect of over 60% in size
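DMSO vehicle served as control against compound-treated ELG1-luciferase HEK293T cells; exposure lasted 16 hr at 37 °C and 5% CO2, followed by ONE-Glo luminescence detection after 30 min.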
FLuc modulator – qHTS profiling assay for firefly luciferase inhibitor/activator using purifed enzyme and Km concentrations of substrates (counterscreen for miR-21 project). purified FLuc, Km substrates, luminescence inhibition. Potency, µM (highest dose often 57.5 µM), inactives show top-dose activity change, negative = inhibition, usual class: inhibitors. 360,000 tested, 6.9% active. AID 588342, 2011;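 note: plate controls were vehicle for no effect and reference inhibitor for full effect; nearly all actives have a fitted effect of over 55% in size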
Target sequence (P08659 whole entry, looked up): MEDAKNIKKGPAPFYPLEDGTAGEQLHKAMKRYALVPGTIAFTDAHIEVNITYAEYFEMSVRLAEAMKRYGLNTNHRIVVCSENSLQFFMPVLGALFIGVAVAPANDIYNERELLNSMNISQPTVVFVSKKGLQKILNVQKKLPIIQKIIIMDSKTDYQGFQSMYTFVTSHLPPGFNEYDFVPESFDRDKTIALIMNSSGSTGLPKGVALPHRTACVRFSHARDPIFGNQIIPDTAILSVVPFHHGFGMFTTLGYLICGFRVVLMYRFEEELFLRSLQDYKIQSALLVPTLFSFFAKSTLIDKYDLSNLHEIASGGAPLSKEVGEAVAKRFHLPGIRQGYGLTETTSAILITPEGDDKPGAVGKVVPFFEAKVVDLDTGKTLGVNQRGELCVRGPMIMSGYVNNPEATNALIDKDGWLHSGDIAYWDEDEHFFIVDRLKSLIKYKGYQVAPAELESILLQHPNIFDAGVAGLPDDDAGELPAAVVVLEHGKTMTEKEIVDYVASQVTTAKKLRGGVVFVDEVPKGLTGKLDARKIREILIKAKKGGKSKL
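Purified P. pyralis luciferase, 10 nM final, with Km-level 10 uM D-luciferin and 10 uM ATP in 50 mM Tris acetate pH 7.5, 10 mM Mg acetate, 0.01% Tween-20, 0.05% BSA; 6-point qHTS titration about 60 µM downward; luminescence read.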
Luc counter – Counterscreen for Luciferase (Kinase-Glo TM) Inhibition | 200,000 tested, 0.28% active | Kinase-Glo luciferase, ATP luminescence, 8 min | Potency, µM (top dose mostly 38.3 µM), inactives show at the top dose activity change, negative = inhibition, most hits filed as inhibitors | Luciferin 4-monooxygenase (Photuris pensylvanica), Q27757; note: % is set by controls: 0 for no effect and ±100 for the full control effect; nearly all actives have a fitted effect of over 60% in size
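Substrate mix (final 50 mM imidazole pH 7.2, 50 mM KCl, 7 mM MgCl2, 10 uM ATP, 0.01% Tween 20, 0.05% BSA) plus pin-tool compound, then Kinase-Glo detection mix; 8 min ambient, luminescence read.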
Rab9 promoter act – qHTS Assay for Rab9 Promoter Activators; AID 485297, 2010; Potency, µM (highest dose often 9.22 µM), inactives show top-dose activation, negative = inhibition, usual class: activators; 320,000 tested, 2.8% active; Huh7 Rab9 promoter-luciferase reporter, luminescence, 24 h; note: % of control where 0% means no effect; nearly all actives have a fitted effect of over 60% in size
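Quantitative HTS format; Huh7 Rab9-luciferase reporter cells (1500/well) receive compound 2 h post-plating, incubate 24 h at 37 °C, then get luciferase reagent for 10 min before luminescence reading.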
* = called active by the depositor; ? = inconclusive; / = no result shown; [ ] = dose if it differs, or a comment. The list is not random: actives were taken first. Their share in the collection is about 7.4%. Calls come from the whole dose curve; as a rule, active = well fitted curve in the direction sought with a large enough effect; inconclusive = small, poorly fitted or top-dose-only effect, or another doubt; inactive = no such curve, though single readings can be large; an effect the other way counts as inactive or inconclusive. Potency is the fitted concentration of half-maximal effect.

SMILES	SMN2 splice up	NPC1 promoter act	ELG1 genotoxic	FLuc modulator	Luc counter	Rab9 promoter act
Cc1nc(CNC(=O)CC2C(=O)NCCN2Cc2ccc(F)cc2)cs1 (stereo not drawn)	/	-0.9%	-0.4%	4.1%	/	-1.4%
COc1ccccc1Oc1ncnc2c1cnn2-c1ccccc1	12.6µM*	?	?	12µM*	0.9%	3.98µM*
COc1cc(CNc2ccc(C)c(C)c2)cc(OC)c1OC	-1.7%	-34.9%	17.3%	-13.8%	1.2%	-11.7%
Cc1cc(C)cc(NC(=O)c2cc(S(=O)(=O)N3CCc4ccccc43)cn2C)c1	/	/	/	-6.4%	/	/
COc1cc(/C=N\NC(=O)c2ccc(Cn3nc([N+](=O)[O-])c(Cl)c3C)o2)ccc1O	?	-2.5%	11.8%	?	-2.5%	-2.4%
CCn1c(SCC(=O)NC(=O)Nc2ccc3c(c2)OCCO3)nnc1-c1cccs1	-9.0%	1.7%	12.9%	19µM*	-5.5%	7.6%
O=C(COc1ccc(S(=O)(=O)N2CCOCC2)cc1)NC1CCCCC1	/	-2.2%	-2.2%	8.5%	/	-4.7%
COCCn1c(C)cc(C(=O)CSc2nnc3ccccn23)c1C	?	?	0.581µM*	1.35µM*	?	?
COc1cccc(-c2cc(C(=O)NC3CCCCC3)no2)c1	/	?	?	6.01µM*	/	3.16µM*
O=c1cc(O)cc(/C=C/c2ccc(O)c(O)c2)o1	?	1.5%[46.1 µM]	/	/	-9.7%	-1.0%[46.1 µM]
N#C/C(=C/c1ccccc1)C(=O)NCc1ccccc1	-13.2%	-2.0%	9.0%	?	-0.4%	-9.4%
CC(C)Cc1csc(NC(=O)c2ccc(Br)cc2)c1C(=O)O	/	2.1%	-8.2%	26.9µM*	/	12.9%
CCOC(=O)c1c(NC(=O)c2cc(CC)on2)sc(C)c1C	10.0%	/	/	2.4%	/	/
COc1ccc(-c2ccnc3c2c(=O)n(C)c(=O)n3C)cc1OC	-9.6%	/	/	-1.2%	/	/
CCOC(=O)C1=NNC(C(=O)c2ccccc2)C1c1ccc(Cl)cc1 (stereo not drawn)	/	-4.1%	0.3%	26.9µM*	/	-3.0%
COc1ccc2nc(NC(=O)c3ccccc3-c3ccccc3C(=O)O)sc2c1	-1.4%	-1.5%	6.2%	?	1.5%	-12.1%
Oc1ccc(/C=N/NC(=S)Nc2cccnc2)cc1	/	3.16µM*	?	6.75µM*	/	?
Cn1cccc1CNC(=O)Nc1ccc(Cl)cc1	?	?	?	13.5µM*	-5.2%	3.55µM*
COC(=O)N/N=C\c1cccc(OC(=O)c2cccs2)c1	6.3%	-1.5%	6.6%	-15.2%	-1.9%	-4.3%
Cc1ccc(C(CC(=O)c2ccco2)SCCO)cc1 (stereo not drawn)	-6.7%	26.2%	?	10.7µM*	-8.1%	29.8%
Cc1ccc(C(=O)NCCC(=O)N2CCCC2)cc1	/	3.98µM*	23.1µM*	10.7µM*	/	3.16µM*
Cc1ccc(CCNC(=O)c2cccc(N3CCCC3=O)c2)cc1	/	18.4%	12.2%	?	/	29.2%
Cc1nn(CCC(=O)NCc2ccc(Cl)cc2)c(=O)c2nn(-c3ccccc3)c(C)c12	/	/	/	-8.1%	/	/
Oc1ccc(/C=N/NC(=S)N/N=C/c2ccc(O)cc2)cc1	?	21.3%	?	0.19µM*	4.47µM*	26.1%
CCN(CC)c1ccc(CNS(=O)(=O)c2cc3c(cc2C)NC(=O)CO3)cc1	/	/	/	2.4%	/	/
SMILES	SMN2 splice up	NPC1 promoter act	ELG1 genotoxic	FLuc modulator	Luc counter	Rab9 promoter act
Cc1ccc(C(=O)O)c(C(=O)Nc2nc3ccccc3s2)c1	/	19.5%	5.7%	15.1µM*	/	19.5%
Cn1cc(C(=O)N/N=C/C(Br)=C\c2ccccc2)ccc1=O	14.6%	-7.4%	14.5%	?	-4.3%	11.4%
O=C(Nc1ccccc1)C(=O)Nc1cccnc1	/	0.501µM*	?	3.01µM*	/	0.398µM*
CN(C)/C=N/c1sc2c(c1C#N)CCCCC2	?	?	?	21.3µM*	-0.3%	?
O=C(c1cc(COc2ccc(F)c(F)c2)on1)N1CCSCC1	/	?	?	16.9µM*	/	?
CCOC(=O)Nc1ccc(NC(=O)c2ccccc2F)cc1	?	?	?	?	-7.5%	3.55µM*
Brc1ccc(-c2noc(-c3ccccn3)n2)o1	/	0.562µM*	?	2.69µM*	/	0.447µM*
C[C@@H](NC(=O)c1nc[nH]c1C(=O)N(C)Cc1ccccc1)c1ccccc1	/	-0.7%	0.3%	3.4%	/	0.3%
O=C(O)CN1C(=O)/C(=C\c2cccc(OC(=O)c3ccco3)c2)SC1=S	/	4.3%	0.0%	23.9µM*	/	-0.5%
CC(C)c1ccc(Nc2sc(C(=O)c3ccccc3)c(N)c2S(=O)(=O)c2ccccc2)cc1	/	/	/	3.3%	/	/
CCOC(=O)c1cc(-c2ccccc2)sc1N	?	29.0%	14.6%	21.3µM*	-0.2%	?
Cc1ccccc1-c1n[nH]c(=S)n1/N=C/c1c(C)nn(-c2ccccc2)c1C	14.1µM*	-1.9%	-8.6%	0.9%	3.1%	0.0%
CCOC(=O)c1sc(NC(=O)CC2OC(=O)c3ccccc32)nc1C (stereo not drawn)	/	-3.4%	1.6%	?	/	0.2%
O=C(N/N=C/c1cc(Br)cc(Br)c1O)c1ccncc1	-41.1%	-32.4%	?	-17.8%	4.0%	-28.5%
CCOc1ccc2nc(NC(=O)CCC(=O)c3cccs3)sc2c1	12.6µM*	3.16µM*	10.3µM*	1.9µM*	-5.2%	4.47µM*
COc1ccc(C(=O)NNC(=O)CSc2nnc(C3CC3)n2C)cc1	/	-1.0%	-1.1%	4.5%	/	-2.5%
COc1cc(OC)cc(C(=O)Nc2cc(NC(=O)c3ccco3)ccc2OC)c1	-26.4%	-2.3%	-2.1%	?	7.6%	14.1%
CC(C)NC(=O)COc1coc(CN2CCN(c3ccccc3)CC2)cc1=O	/	-0.9%	0.8%	3.0%	/	-0.1%
CCOc1ccc(-c2cc(CCCC(=O)NCc3cccnc3)no2)cc1	13.4%	?	?	10.7µM*	3.6%	?
Cc1ccnc(NC(=O)c2cccc(S(=O)(=O)N3CCN(c4ccc(F)cc4)CC3)c2)c1	/	-3.1%	?	-3.4%	/	-8.2%
CCN(CC)C(=O)COc1ccc(/C(C)=N/NC(=O)c2ccccc2O)cc1	-16.3%	13.0%	18.0%	6.75µM*	1.1%	?
CC1CCCN(C(=O)c2ccc(-c3ccccc3Cl)o2)C1 (stereo not drawn)	/	3.55µM*	14.6µM*	8.49µM*	/	2.51µM*
COc1ccc(/C=C/C(=O)Nc2ccccc2C(=O)O)cc1	3.98µM*	0.447µM*	?	0.426µM*	-14.8%	3.16µM*
